# Results reported in the supplement of paper PMC11732987, “Enantioselective OTUD7B fragment discovery through chemoproteomics screening and high-throughput optimisation” (Communications Chemistry, 2025).
# Values without a mark were called inactive.
# What was measured:
# Test in all cases: log2 ratio of Biotin-Ahx-Ub-VS probe labelling (fragment/DMSO); higher = less target engagement (more negative = stronger competition), active = hit call of the paper (q ≤ 0.05, log2 ratio ≤ -1)
# Settings in all cases: compound concentration: 200 uM; treatment time: 3 h
# USP19 = molecular target: T1, USP19 (UniProt O94966)
# T1 sequence (whole entry): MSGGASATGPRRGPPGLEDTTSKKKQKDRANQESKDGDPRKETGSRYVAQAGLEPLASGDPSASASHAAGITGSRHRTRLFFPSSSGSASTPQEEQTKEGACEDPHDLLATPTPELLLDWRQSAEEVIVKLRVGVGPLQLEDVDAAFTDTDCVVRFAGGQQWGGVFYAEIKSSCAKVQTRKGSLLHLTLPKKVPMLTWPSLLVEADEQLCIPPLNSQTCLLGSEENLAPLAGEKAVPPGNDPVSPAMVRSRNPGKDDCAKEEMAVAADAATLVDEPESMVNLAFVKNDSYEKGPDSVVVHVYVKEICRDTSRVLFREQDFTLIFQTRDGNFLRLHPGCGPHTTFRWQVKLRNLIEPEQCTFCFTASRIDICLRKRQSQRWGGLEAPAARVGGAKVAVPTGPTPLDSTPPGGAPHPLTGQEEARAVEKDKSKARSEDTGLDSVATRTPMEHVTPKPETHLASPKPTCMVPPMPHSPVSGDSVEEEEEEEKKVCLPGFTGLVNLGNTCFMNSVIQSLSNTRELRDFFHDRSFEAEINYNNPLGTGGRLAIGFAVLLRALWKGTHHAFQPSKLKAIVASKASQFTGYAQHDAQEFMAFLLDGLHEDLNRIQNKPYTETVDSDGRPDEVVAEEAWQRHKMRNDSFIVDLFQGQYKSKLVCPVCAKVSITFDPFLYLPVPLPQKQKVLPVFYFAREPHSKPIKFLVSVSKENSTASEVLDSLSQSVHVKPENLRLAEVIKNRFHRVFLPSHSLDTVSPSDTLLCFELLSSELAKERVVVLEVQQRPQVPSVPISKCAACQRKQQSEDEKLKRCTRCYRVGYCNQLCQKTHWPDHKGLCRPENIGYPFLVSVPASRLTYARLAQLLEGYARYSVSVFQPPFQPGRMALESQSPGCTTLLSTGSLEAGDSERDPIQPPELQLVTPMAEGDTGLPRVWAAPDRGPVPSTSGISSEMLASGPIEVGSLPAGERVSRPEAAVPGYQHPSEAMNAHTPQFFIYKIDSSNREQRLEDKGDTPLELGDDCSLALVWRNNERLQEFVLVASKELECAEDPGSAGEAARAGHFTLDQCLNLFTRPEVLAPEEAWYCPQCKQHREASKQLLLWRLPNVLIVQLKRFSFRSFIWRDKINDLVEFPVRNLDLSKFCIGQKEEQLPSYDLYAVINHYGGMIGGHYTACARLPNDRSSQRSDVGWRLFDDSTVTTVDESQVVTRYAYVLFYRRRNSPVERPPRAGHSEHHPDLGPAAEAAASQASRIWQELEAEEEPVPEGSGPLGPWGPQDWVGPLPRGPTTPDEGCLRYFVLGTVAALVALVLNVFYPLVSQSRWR
# In short: (§1)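 Average log2 ratios of fragment over vehicle were obtained by unpaired t-test from global-median-normalised Spectronaut label-free quantities. Proteins with ≥2 unique peptides were included. HEK293T lysate (495 µg per sample) was treated in triplicate with fragment at 200 µM or vehicle for 3 h, then with Biotin-Ahx-Ub-VS at 0.5 µM final for 1 h, and labelled DUBs were NeutrAvidin-enriched and run by diaPASEF LC-MS/MS.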
# USP22 = molecular target: T2, USP22 (UniProt Q9UPT9)
# T2 sequence (whole entry): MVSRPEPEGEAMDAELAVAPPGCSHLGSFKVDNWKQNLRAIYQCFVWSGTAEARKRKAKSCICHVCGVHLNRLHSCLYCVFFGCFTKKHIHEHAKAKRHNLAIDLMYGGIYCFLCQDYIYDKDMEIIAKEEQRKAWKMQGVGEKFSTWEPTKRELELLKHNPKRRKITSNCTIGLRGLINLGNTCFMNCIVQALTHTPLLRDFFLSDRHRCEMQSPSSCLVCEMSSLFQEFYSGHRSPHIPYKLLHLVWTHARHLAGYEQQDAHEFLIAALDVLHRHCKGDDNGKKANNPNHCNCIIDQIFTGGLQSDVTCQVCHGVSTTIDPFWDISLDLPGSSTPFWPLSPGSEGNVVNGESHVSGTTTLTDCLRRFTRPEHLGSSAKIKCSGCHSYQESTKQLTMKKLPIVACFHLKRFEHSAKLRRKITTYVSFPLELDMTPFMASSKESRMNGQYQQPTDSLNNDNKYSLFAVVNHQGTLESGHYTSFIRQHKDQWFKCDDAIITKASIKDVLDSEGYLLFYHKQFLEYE
# In short: as §1
# USP24 = USP24 (UniProt Q9UPU5)
# In short: as §1
# USP25 = molecular target: T3, USP25 (UniProt Q9UHP3)
# T3 sequence (whole entry): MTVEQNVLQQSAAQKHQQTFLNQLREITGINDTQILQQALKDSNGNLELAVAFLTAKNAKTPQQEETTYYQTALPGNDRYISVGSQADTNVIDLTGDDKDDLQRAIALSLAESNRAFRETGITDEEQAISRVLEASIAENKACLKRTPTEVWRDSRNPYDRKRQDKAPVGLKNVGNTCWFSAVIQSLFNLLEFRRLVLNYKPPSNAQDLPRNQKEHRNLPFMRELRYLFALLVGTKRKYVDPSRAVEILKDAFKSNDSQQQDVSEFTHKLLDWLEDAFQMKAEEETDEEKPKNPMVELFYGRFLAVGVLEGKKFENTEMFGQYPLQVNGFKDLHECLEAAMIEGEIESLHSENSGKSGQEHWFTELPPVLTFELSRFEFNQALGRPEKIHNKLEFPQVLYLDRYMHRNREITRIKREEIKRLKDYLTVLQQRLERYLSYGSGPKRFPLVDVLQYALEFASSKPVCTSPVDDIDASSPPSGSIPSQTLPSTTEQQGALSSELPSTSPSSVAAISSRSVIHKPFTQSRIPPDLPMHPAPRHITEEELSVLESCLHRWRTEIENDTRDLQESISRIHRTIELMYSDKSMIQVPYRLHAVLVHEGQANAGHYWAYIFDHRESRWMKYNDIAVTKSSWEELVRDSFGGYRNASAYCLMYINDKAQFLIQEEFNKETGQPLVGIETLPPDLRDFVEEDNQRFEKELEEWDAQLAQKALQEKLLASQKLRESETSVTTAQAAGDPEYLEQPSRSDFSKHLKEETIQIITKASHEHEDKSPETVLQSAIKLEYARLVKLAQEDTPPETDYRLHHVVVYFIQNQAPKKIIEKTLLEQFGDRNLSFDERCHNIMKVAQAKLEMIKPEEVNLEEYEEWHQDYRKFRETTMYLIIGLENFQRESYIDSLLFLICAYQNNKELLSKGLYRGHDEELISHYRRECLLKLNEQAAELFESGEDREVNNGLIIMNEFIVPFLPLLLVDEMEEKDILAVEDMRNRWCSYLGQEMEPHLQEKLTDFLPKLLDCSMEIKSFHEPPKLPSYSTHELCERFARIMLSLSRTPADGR
# In short: as §1
# USP28 = molecular target: T4, USP28 (UniProt Q96RU2)
# T4 sequence (whole entry): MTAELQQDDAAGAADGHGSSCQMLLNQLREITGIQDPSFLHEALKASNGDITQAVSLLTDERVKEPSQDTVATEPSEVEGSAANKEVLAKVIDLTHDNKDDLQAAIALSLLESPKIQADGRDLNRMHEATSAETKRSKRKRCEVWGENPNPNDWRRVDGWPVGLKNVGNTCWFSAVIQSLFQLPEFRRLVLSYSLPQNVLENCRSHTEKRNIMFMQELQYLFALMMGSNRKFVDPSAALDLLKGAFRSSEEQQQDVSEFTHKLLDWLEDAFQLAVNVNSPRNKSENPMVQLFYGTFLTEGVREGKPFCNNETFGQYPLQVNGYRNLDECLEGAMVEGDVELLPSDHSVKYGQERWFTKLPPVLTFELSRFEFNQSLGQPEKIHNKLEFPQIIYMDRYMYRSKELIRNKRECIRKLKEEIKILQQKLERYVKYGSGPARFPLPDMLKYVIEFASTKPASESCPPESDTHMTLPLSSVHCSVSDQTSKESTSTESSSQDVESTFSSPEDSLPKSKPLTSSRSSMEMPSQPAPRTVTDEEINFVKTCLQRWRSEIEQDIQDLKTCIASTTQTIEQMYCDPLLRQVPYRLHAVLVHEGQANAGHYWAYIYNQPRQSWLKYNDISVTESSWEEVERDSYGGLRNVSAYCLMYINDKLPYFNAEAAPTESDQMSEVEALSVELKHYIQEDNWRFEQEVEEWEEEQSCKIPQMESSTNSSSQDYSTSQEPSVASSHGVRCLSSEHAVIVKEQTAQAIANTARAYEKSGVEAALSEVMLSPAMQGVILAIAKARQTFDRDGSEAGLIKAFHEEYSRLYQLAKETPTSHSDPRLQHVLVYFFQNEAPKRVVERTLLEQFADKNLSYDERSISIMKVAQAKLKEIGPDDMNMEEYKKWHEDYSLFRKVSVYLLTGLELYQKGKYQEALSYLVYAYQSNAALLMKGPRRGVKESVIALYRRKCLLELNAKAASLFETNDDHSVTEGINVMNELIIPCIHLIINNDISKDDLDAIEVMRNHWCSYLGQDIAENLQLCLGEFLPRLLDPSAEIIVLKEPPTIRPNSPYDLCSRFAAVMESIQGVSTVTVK
# In short: as §1
# USP24, sequence (Q9UPU5 whole entry): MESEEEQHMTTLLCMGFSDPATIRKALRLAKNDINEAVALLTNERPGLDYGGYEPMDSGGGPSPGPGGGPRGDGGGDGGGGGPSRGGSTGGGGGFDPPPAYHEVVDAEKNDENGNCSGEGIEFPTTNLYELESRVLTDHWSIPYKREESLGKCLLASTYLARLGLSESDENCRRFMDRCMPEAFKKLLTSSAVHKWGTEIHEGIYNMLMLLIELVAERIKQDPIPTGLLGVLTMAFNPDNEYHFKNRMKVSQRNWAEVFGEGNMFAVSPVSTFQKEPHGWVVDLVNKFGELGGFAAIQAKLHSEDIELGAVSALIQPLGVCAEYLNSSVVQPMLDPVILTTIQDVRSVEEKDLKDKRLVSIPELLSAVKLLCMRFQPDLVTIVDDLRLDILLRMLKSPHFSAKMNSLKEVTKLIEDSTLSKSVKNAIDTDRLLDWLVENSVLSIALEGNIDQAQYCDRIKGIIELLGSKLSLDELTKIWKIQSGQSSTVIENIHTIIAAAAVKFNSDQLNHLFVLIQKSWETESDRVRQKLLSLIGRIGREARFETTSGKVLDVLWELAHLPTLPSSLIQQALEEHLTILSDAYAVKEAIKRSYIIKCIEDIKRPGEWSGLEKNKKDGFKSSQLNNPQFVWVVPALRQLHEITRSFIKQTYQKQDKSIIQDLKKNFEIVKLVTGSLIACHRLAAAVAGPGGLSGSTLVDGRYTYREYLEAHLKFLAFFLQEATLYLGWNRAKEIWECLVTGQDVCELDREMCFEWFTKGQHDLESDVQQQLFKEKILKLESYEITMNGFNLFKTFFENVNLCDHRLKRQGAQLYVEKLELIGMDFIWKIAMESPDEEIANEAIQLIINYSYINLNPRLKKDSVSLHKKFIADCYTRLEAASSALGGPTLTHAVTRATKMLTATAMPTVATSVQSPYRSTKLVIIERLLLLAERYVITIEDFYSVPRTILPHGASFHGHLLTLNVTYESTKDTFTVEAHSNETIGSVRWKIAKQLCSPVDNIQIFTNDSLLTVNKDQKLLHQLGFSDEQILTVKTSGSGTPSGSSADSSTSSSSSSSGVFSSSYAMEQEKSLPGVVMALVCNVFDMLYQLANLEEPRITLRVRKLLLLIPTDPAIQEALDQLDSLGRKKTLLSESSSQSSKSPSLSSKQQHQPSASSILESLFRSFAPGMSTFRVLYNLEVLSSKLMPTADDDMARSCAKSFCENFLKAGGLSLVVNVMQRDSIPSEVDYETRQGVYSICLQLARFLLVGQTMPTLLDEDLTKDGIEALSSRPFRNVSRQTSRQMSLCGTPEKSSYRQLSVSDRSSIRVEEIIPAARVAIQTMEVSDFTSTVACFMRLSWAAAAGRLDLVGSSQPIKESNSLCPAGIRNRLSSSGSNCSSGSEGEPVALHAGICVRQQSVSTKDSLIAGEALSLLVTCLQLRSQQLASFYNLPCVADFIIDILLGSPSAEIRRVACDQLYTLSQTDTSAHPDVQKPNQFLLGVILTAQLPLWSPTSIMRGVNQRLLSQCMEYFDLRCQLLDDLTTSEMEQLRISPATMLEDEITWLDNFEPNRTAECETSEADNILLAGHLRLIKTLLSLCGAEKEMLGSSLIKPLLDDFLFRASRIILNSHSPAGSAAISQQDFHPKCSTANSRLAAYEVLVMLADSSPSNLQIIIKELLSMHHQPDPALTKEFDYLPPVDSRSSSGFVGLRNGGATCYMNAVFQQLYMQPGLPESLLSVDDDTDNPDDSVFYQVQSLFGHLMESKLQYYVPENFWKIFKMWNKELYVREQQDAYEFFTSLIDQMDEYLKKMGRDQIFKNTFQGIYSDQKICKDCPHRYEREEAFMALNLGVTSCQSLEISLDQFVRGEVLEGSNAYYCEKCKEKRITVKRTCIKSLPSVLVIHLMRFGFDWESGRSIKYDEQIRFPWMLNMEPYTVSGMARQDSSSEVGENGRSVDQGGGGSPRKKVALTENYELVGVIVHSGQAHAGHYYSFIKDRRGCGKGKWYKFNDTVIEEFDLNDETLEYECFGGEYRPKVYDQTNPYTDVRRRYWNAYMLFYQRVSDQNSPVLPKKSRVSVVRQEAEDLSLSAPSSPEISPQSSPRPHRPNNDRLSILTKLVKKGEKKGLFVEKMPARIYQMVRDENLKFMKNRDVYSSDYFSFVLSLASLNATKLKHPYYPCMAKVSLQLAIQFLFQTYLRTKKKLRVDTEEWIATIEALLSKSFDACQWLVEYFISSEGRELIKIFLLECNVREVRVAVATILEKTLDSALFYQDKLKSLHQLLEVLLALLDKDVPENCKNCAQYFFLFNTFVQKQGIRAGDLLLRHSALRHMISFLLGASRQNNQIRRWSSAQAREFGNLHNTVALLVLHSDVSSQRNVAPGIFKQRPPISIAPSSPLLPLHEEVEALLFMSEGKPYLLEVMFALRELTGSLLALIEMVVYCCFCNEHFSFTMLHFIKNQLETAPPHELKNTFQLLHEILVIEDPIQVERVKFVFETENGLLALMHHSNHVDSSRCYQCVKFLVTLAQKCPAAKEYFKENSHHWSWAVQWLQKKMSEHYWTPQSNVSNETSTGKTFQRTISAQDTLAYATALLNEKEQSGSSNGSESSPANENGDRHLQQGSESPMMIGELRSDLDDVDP
smiles,measurement,setting,value
Cc1conc1C1CN(C(=O)CCl)C1,log2 ratio of Biotin-Ahx-Ub-VS probe labelling,USP19,-1.19 (active)
same,log2 ratio of Biotin-Ahx-Ub-VS probe labelling,USP22,-0.421
same,log2 ratio of Biotin-Ahx-Ub-VS probe labelling,USP24,-1.11 (active)
same,log2 ratio of Biotin-Ahx-Ub-VS probe labelling,USP25,-0.81
same,log2 ratio of Biotin-Ahx-Ub-VS probe labelling,USP28,-1.16 (active)
